Drawing on PubChem BioAssay (NCATS), this text covers outcome, activation and Potency for 1 compound.

In assay [1] the target is D(1A) dopamine receptor (Homo sapiens) (UniProt P21728). Kind of assay: HTS Assay for Allosteric Agonists of the Human D1 Dopamine Receptor: Primary Screen for Potentiators (AID 488982). Also: 0% is about no effect. In short, it runs like this:
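Calcium flux in an inducible, force-coupled HEK293 Trex D1 line (overnight at 30 C): agonist mode is the 180 s kinetic read after compound; potentiator mode is the following 180 s read after dopamine at EC20.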

For assay [2], the target named is Thyrotropin-releasing hormone receptor (Homo sapiens) (UniProt P34981). Kind of assay: qHTS for Small Molecule Agonists and Allosteric Enhancers of Human TRH Receptor: Validation Screen for Agonists (AID 493127;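 active = calcium activation more than 3 SD above the typical response in the agonist read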;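 also: intracellular calcium rise by fluo-8 fluorescence before TRH EC20 addition; 0% is about no effect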). The note with it: TRH receptor agonist cell assay; at 2 µM; active compounds read high. In short, it runs like this:
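TRHR-expressing cells were plated overnight in serum-containing medium, then loaded with fluo-8 calcium dye at room temperature for 30 min–1.5 h. After a 10 s baseline, compound was pin-transferred and calcium fluorescence (ex 480/em 530) read kinetically for agonist response.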

Assay [3] in a line: qHTS for Inhibitors of Cell Surface uPA Generation: Validation Assay (AID 493164).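 Also: RAW 264.7 macrophage cells exposed to compound for 18 h; 0% is about no effect.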 In short, it runs like this:
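RAW 264.7, 4000 cells/well, o/n plating; cpd 7-pt 1:5 dilution 2.45 nM–38.3 uM final; 18 h, 37 C/5% CO2; ATP-Lite, 5 s luminescence exposure.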

Assay [4] addresses Galactokinase (Homo sapiens) (UniProt P51570). Description: qHTS Validation Assay for Inhibitors of Human Galactokinase (GALK) (AID 493189). Also: 0% is about no effect. In short, it runs like this: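 GALK (5 nM) with 35 uM ATP and 100 uM galactose in HEPES pH8.0, MgCl2, NaCl, DTT, BSA; 1 h at room temperature. Residual ATP read by Kinase-Glo Plus luminescence after 10 min.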
Assay [5] in a line: Validation screen for small molecules that induce DNA re-replication in SW480 colon adenocarcinoma cells (AID 504364). Also: 0% is about no effect. A digest of the protocol: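 SW480 cells seeded at 250 per well were exposed to compound or DMSO for 48 hr at 37 C, 5% CO2, then stained with Hoechst for 40 min. DNA content per nucleus was imaged (405 nm ex, 500-530 nm em).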
Assay [6] concerns the target Peptidyl-prolyl cis-trans isomerase NIMA-interacting 1 (Homo sapiens) (UniProt Q13526). Kind of assay: qHTS Validation Assay to Find Inhibitors of Pin1 (AID 504536; active = well fitted inhibition curve with a large enough effect in the polarisation, with a control signal flat, not every such curve was filed as active; the % refers to the polarisation;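 also: 0% = full Pin1 enzyme wells and -100% = no-enzyme wells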). A digest of the protocol:
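Fluorescence polarization competition: compounds (titration) displace HiFluor-488-labeled Pin1-1b peptide from Pin1 (0.3 uM final) in pH 7.5 HEPES buffer with DTT, 10 min at room temperature; %Activity normalized to no-enzyme wells, curves fitted.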

The target of assay [7] is Phosphoglycerate kinase, glycosomal (Trypanosoma brucei brucei) (UniProt P07378). Kind of assay: qHTS Validation Assay to Find Inhibitors of Phosphoglycerate Kinase (AID 504547).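 Also: control wells lack PGK and mark full inhibition.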 In short, it runs like this: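 Inhibition of the enzyme is judged by a Kinase-Glo Plus luminescent signal following a one-hour incubation at room temperature. Because 1,3-BPG is unstable, it is made in situ by GAPDH at 100nM final; no-PGK wells define the baseline.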

Assay [8] has as its target Voltage-gated inwardly rectifying potassium channel KCNH2 (Homo sapiens) (UniProt Q12809). Kind of assay: qHTS Assay for Small Molecule Inhibitors of the Human hERG Channel Activity (AID 588834).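 Also: top concentration of the series differs between compounds; % is scaled to controls: 0 for no effect and ±100 for the full control effect; lower thallium flux fluorescence means stronger hERG block; nearly all actives have a fitted effect of over 50% in size.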 In short, it runs like this: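 U2OS cells transduced with hERG via BacMam (MOI ~100), plated 2000/well, loaded with FluxOR thallium dye, compound ~10 min, then stimulation buffer; fluorescence decrease read kinetically; AC50 from Hill fits.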

Assay [9] has as its target Glutaminase kidney isoform, mitochondrial (Homo sapiens) (UniProt O94925). Kind of assay: qHTS for Inhibitors of Glutaminase (GLS): LOPAC Validation (AID 624146). Also: potency is read from the fitted curve at half-maximal effect; nearly all actives have a fitted effect of over 60% in size. A digest of the protocol:
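Human kidney-isoform GLS in 45 mM KH2PO4 pH 8.2, 0.02% Tween-20, with compound, started with 1mM L-Glutamine (added stock). Glutamate oxidase/HRP/Amplex red coupled fluorescence read at start and after 30 min at RT.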

Assay [10] is described as follows: qHTS of Trypanosoma Brucei Inhibitors: LOPAC Validation (AID 624147). Also: 0% is about no effect. A digest of the protocol: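 ADP (130 uM final) triggers the TbPYK reaction after compound addition; incubation is 45 min at room temperature. Kinase-Glo Plus is then added and luminescence imaged. Normalized data are fitted to concentration-effect curves.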
For assay [11], the target named is Glucagon-like peptide 1 receptor (Homo sapiens) (UniProt P43220). Description: qHTS of GLP-1 Receptor Agonists: LOPAC Validation (AID 624148).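 Also: luminescence from a luciferase reporter switched on by cAMP; 0% is about no effect; higher luminescence signal means agonism.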 A digest of the protocol:
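Agonism scored as increased luciferase luminescence driven by cAMP in HEK293 clones carrying GLP-1R. Cells settled 12 hours, received compound for 4-6 hr at 37 deg C, 5% CO2, and were read after 12 min detection reagent at RT.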

Assay [12] is described as follows: qHTS of Nrf2 Activators: LOPAC Validation (AID 624149). Also: 0% is about no effect. In short, it runs like this: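 AREc32 cells carrying an ARE-driven firefly luciferase were grown overnight in OPTI-MEM with 5% FBS, then exposed to compounds for 24 hr at 37 deg C. Luciferase signal was read after 30 min with Steady-Glo at RT.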
Assay [13] is described as follows: HTS Assay for Allosteric Antagonists of the Human D2 Dopamine Receptor: Hit Validation in HTRF (AID 624455).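 Also: stable D1 dopamine receptor cell line scored for blocking the D1 response; % is scaled to controls: 0 for no effect and ±100 for the full control effect.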 In short, it runs like this: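 Hits were examined in an HTRF assay using cells stably expressing the D1 dopamine receptor, scoring inhibition of the D1-mediated response. The preceding primary screen tracked calcium flux after an EC80 dopamine addition in force-coupled, inducible Hek293 Trex D2 cells.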

Assay [14] concerns the target Tyrosine-protein kinase Yes (Homo sapiens) (UniProt P07947). Kind of assay: qHTS for small molecule inhibitors of Yes1 kinase: Primary Screen (AID 686947). Also: potency is read from the fitted curve at half-maximal effect; nearly all actives have a fitted effect of over 60% in size. A digest of the protocol:
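ADP-Glo luminescence readout; final 4 nM Yes1, 0.1 mM ATP, 0.3 mg/mL poly(E4Y), Tris pH 7.5, MgCl2, DTT, Brij-35. 20 min compound preincubation, 60 min reaction at RT. Normalized to DMSO wells with and without enzyme.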

Assay [15] in a line: qHTS for small molecule inhibitors of Yes1 kinase: Counter Assay (AID 686950).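 Also: no kinase present so only ADP-Glo detection of a fixed ADP amount is tested; luminescence from ADP-Glo reporting ADP in a fixed ATP and ADP mixture; series mostly up to about 77 µM; 0% = DMSO wells with ATP plus ADP and -100% = ATP-only wells without ADP.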 A digest of the protocol:
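Luminescence read-out from ADP-Glo quantifies a fixed ADP amount (0.02 mM ADP with 0.08 mM ATP) after 60 min at room temperature; signal is normalized between DMSO wells with ATP/ADP and with 0.1 mM ATP alone.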

Assay [16] has as its target Arylsulfatase A (Homo sapiens) (UniProt P15289). Kind of assay: qHTS screen for enhancers of Arylsulfatase A (ASA1): LOPAC Validation Assay (AID 720538). Also: potency is read from the fitted curve at half-maximal effect. A digest of the protocol: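 SV40-transformed skin fibroblasts from an MLD patient (ASA-I179S) were treated with compounds for 48h at 37 degree C, then lysed with 0.5mM pNCS final substrate for 14h at room temperature; NaOH stop, fluorescence read (Ex=525 nm; Em=598 nm).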

Assay [17] is described as follows: qHTS for compounds that reverse cellular toxicity of Amyloid beta (A-beta) peptide in yeast: LOPAC Validation Assay (AID 720559).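 Also: plate controls were DMSO for no effect and equimolar ferric chloride plus clioquinol rescue for full effect.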 In short, it runs like this:
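Yeast cells expressing toxic A-beta were combined with pinned compounds in growth medium and incubated 48 hr at 30 C. Growth was read as absorbance at 600 nm and normalized to DMSO and to an equimolar FeCl3/clioquinol positive control.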

The nature of assay [18]: qHTS for Activators of Parkin Expression: LOPAC Validation Assay (FLuc Reporter) (AID 720573; also: potency is read from the fitted curve at half-maximal effect). In short, it runs like this: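 Neuronal cell line stably carrying FLuc/NLuc coincidence reporter under Parkin promoter; cells plated 24 h, then compounds added in 7-point dose response for 24 h at 37 C. FLuc luminescence read; normalized to DMSO and positive control (100%).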

Assay [19] has as its target T1, Hexokinase-4 (Homo sapiens) + Glucokinase regulatory protein (Homo sapiens) (UniProt P35557+Q14397). Description: qHTS assay for inhibitors of recombinant human GCK-GKRP interaction: Diaphorase-coupled assay (AID 743205). In short, it runs like this:
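GST-GCK (10 nM) with FLAG-GKRP (10 nM), 5 mM glucose and 0.4 mM ATP in pH 7.6 Hepes; compounds preincubated 20 min with substrate. G6PDH/diaphorase coupling converts resazurin to resorufin, read kinetically (ex 525/em 590 nm) for 30 min.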

Assay [20] addresses T1, Hexokinase-4 (Homo sapiens) + Glucokinase regulatory protein (Homo sapiens). Kind of assay: qHTS assay for inhibitors of recombinant human GCK-GKRP interaction: ADP-Glo assay (AID 743206).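 Also: plate controls were DMSO plus enzyme for no effect and no enzyme for full effect.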 In short, it runs like this:
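GST-GCK and FLAG-GKRP (15 nM each in the dispensed mix, with 2 uM S6P) react with 0.4 mM ATP and 5 mM glucose (final) in Hepes pH 7.6 for 60 min at room temperature. ADP is measured by ADP-Glo luminescence.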

Values without a mark were called inactive. Records with an inconclusive call do not appear. The source made the active and inactive calls. Unless noted, calls follow the shape of the dose curve; as a rule, active = well fitted curve in the direction sought with a large enough effect; inconclusive = small, poorly fitted or top-dose-only effect, or another doubt; inactive = no such curve, though single readings can be large; an effect the other way counts as inactive or inconclusive.

T1 sequence (P35557 whole entry, looked up): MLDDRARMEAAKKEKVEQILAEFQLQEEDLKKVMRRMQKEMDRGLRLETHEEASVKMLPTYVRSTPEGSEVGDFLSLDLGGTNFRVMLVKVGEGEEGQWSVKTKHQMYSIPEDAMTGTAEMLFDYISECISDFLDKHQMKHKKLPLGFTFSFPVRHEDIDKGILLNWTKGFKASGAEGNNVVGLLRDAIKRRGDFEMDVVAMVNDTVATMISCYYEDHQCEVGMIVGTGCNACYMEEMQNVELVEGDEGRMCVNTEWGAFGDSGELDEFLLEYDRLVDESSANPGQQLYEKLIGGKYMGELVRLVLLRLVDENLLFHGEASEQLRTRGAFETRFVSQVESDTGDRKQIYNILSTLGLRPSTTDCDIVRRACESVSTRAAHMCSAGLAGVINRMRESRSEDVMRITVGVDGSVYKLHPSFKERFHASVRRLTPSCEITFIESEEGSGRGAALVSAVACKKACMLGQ
T1 sequence (Q14397 whole entry, looked up): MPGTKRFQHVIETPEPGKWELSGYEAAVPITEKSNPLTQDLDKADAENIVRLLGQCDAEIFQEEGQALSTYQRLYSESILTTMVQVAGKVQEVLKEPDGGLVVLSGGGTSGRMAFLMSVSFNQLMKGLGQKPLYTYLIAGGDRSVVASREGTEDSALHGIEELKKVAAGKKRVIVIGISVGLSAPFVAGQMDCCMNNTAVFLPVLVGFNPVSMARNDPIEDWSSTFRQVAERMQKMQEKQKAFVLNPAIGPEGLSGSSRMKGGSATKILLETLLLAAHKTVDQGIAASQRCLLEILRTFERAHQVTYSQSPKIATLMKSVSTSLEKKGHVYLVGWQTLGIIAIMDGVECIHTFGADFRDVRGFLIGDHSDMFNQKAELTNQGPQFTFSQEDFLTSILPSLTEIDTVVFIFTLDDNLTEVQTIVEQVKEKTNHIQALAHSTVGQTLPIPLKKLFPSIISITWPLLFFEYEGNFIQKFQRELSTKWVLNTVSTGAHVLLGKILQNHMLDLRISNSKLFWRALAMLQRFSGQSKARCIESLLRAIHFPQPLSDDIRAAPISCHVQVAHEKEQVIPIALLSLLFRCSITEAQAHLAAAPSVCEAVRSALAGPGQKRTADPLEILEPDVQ
Sequence of Arylsulfatase A (Homo sapiens) (P15289 whole entry, looked up): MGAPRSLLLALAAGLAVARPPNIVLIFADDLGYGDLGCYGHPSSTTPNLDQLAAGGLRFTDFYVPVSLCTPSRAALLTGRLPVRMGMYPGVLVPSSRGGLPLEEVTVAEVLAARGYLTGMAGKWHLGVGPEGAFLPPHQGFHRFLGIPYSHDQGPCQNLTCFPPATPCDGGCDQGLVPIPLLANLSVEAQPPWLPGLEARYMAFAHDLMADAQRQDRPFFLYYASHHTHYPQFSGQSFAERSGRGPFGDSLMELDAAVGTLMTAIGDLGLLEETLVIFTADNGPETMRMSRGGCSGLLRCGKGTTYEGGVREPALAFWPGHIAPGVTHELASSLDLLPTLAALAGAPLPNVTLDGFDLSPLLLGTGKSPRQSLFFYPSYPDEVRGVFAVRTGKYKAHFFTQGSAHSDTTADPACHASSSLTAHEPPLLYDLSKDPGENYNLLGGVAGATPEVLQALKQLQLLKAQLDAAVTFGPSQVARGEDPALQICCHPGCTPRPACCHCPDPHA
Sequence of Peptidyl-prolyl cis-trans isomerase NIMA-interacting 1 (Homo sapiens) (Q13526 whole entry, looked up): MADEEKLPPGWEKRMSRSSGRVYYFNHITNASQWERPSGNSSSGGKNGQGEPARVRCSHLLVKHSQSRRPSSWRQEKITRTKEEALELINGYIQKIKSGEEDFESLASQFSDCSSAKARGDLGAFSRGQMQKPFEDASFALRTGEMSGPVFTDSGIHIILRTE
Sequence of Thyrotropin-releasing hormone receptor (Homo sapiens) (P34981 whole entry, looked up): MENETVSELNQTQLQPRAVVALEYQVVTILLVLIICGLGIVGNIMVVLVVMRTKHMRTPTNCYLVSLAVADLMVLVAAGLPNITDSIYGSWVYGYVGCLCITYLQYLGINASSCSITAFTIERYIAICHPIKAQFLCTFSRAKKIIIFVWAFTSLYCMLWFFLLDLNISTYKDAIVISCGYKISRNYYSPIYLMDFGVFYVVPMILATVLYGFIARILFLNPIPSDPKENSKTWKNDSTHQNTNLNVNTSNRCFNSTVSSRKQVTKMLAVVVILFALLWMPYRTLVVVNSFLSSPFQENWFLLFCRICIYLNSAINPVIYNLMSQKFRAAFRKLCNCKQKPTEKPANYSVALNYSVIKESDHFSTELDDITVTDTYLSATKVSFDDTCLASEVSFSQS
Sequence of Voltage-gated inwardly rectifying potassium channel KCNH2 (Homo sapiens) (Q12809 whole entry, looked up): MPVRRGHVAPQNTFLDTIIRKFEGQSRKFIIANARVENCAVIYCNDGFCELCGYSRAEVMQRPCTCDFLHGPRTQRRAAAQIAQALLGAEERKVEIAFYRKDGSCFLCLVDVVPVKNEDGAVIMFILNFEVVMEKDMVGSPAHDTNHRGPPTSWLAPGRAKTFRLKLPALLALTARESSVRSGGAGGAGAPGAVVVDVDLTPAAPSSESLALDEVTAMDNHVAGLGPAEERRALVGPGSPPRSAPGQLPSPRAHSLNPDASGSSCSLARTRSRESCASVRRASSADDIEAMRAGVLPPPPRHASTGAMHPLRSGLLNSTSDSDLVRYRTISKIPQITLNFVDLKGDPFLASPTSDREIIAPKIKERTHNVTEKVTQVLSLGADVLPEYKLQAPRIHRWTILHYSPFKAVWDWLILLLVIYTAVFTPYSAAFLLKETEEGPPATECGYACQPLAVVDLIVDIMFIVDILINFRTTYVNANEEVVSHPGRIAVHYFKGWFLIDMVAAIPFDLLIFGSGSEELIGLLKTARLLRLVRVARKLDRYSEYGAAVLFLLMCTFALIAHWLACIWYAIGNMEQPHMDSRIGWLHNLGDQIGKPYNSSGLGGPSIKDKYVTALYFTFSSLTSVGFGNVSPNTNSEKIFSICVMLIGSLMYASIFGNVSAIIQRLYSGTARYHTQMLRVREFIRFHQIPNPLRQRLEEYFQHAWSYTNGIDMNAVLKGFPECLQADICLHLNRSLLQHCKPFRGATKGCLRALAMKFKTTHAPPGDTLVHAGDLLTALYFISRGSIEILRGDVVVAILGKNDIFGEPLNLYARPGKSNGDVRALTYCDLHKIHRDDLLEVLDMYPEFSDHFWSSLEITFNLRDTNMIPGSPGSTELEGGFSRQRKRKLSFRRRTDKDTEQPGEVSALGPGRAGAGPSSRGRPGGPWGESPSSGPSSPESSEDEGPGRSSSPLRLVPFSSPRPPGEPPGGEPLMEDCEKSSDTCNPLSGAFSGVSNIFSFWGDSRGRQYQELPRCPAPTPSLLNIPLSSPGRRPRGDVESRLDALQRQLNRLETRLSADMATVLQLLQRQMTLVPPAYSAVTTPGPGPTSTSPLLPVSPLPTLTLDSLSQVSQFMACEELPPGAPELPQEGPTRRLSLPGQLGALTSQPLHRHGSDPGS
Sequence of Tyrosine-protein kinase Yes (Homo sapiens) (P07947 whole entry, looked up): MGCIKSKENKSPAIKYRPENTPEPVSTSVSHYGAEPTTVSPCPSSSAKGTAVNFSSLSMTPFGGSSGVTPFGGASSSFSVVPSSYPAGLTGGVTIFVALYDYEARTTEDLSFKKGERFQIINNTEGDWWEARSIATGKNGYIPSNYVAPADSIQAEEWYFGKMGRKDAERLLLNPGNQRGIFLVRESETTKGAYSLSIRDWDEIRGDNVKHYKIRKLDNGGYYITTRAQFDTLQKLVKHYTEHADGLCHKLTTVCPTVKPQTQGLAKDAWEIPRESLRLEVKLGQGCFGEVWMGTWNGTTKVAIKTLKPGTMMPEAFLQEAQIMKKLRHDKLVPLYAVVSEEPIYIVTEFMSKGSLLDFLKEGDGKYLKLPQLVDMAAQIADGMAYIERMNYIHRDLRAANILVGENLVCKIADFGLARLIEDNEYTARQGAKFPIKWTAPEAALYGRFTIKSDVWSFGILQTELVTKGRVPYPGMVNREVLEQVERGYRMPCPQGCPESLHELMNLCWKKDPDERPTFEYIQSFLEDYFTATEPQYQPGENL
Sequence of Glutaminase kidney isoform, mitochondrial (Homo sapiens) (O94925 whole entry, looked up, canonical isoform): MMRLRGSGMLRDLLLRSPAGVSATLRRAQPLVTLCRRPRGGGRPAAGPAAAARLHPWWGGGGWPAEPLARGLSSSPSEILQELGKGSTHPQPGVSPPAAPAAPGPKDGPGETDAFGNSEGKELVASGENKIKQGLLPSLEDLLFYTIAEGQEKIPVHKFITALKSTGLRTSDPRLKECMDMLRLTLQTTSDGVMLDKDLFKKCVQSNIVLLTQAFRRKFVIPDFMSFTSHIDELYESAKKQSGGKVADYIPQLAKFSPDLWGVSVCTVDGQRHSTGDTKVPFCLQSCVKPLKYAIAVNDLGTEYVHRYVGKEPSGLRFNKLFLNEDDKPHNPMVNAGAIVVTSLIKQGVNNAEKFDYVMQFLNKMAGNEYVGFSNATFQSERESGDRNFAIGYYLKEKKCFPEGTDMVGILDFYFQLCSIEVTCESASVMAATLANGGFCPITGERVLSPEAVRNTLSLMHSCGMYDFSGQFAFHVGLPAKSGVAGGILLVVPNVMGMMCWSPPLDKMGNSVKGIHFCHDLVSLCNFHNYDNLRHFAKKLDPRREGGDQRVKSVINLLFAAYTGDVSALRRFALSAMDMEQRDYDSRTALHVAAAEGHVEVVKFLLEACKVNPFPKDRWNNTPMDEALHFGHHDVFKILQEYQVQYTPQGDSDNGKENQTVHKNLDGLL
Sequence of Galactokinase (Homo sapiens) (P51570 whole entry, looked up): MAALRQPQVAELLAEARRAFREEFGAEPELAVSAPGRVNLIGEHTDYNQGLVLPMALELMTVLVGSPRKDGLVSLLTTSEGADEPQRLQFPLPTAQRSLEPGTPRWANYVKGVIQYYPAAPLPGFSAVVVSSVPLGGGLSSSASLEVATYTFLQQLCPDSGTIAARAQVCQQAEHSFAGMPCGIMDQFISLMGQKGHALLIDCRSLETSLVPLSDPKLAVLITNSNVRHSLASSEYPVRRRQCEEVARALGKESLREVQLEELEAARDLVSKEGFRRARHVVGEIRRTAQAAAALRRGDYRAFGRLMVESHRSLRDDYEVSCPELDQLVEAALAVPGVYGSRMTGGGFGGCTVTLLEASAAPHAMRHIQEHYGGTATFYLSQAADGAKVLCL

Regarding `O=Nc1c(-c2c(O)[nH]c3ccccc23)[nH]c2ccccc12`, the outcome in [1], in assay [3], in assay [4], in assay [5], in [10] and in assay [11] was inactive. For the same compound, the outcome in assay [12], in assay [13], in [15], in assay [17], in assay [19] and in [20] was inactive. Further, in [2], the activation was -6%. Besides, the Potency entry in assay [6], in [7] and in assay [8] was “inactive” each time. In addition, the Potency in [9] is 11.2 µM (active); in [14], 0.772 µM (active); in assay [16], 10.7 µM (active); in assay [18], 10.3 µM (active).
